What is called inhibition is the drop in the measured response relative to a control, in per cent.

Molecules are shown by their SMILES. Values without a mark were called inactive. No rule for the calls is given here.

Pantothenate synthetase (Mycobacterium tuberculosis (strain ATCC 25618 / H37Rv)), sequence (P9WIL5 whole entry, looked up): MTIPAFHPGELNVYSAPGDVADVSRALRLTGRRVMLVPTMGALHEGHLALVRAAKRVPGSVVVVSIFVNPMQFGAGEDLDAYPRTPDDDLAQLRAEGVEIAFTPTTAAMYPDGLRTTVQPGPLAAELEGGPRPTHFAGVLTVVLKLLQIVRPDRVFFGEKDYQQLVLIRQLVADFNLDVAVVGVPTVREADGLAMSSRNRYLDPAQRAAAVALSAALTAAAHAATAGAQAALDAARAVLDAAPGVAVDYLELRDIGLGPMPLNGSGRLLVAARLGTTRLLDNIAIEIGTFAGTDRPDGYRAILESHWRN

The experiment addresses Pantothenate synthetase (Mycobacterium tuberculosis (strain ATCC 25618 / H37Rv)) (UniProt P9WIL5). The experiment can be described thus: Recombinant Mtb pantothenate synthetase (PanC) inhibitors, coupled enzyme, confirmatory (AID 375).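 Also: 0% = full reaction with vehicle and 100% = no enzyme background.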 Conditions: coupled enzyme assay; at 10 µM, hits give high values.
In the case of `CCSc1nnc(NC(=O)c2nn(C(C)C)c(=O)c3ccccc23)s1`, the inhibition is 1%.
Consider `Cc1[nH]nc2c1C(=O)CC(C)(C)C2`, for which the inhibition is 0%.
The value for `CC(C)(C)C1CCc2c(sc3c2C(=O)NC(c2ccco2)N3)C1` (stereo not drawn) was 2%; that for `Cc1cnc(C(=O)OCC(=O)Nc2ccc(Cl)cc2Cl)cn1` was 8%.
The result for `Cc1cc(C)cc(NC(=O)C2CCCN(S(=O)(=O)c3cnc[nH]3)C2)c1` (stereo not drawn) reads 0%; that for `COc1ccc(-c2nc(CSCC(=O)N3CCN(c4cccc(C)c4)C(C)C3)c(C)o2)cc1OC` (stereo not drawn), 0%; that for `C[C@]12CC[C@@H]3c4ccc(O)cc4CC[C@H]3[C@@H]1CCC2=O`, 6%.
In the case of `NC(=O)CCS(=O)(=O)CCN1CCCCC1`, the inhibition was 0%.
The result for `CC(CC(=O)NC1CCSC1=O)c1ccccc1` (stereo not drawn) reads 0%.
The result for `O=C(Cn1cnc2ccccc2c1=O)NCCC(=O)N1CCN(Cc2ccccc2)CC1` reads 0%; that for `O=C1CC(=O)N(Cc2cccs2)C(=O)N1`, 0%.
The value for `Cc1cc(=O)oc2c1c(C)nn2-c1ccc(C(=O)OC(C)C)cc1` was 0%; that for `COC(=O)c1c(N)n(-c2cc(OC)cc(OC)c2)c2nc3ccccc3nc12` was 1%; that for `COc1ccc(-c2noc(-c3cc(Cl)ccc3Cl)n2)cc1OC` was 2%.
For `Cn1c(=O)cc(OCC(=O)NCCCN2CCN(Cc3ccccc3)CC2)c2ccccc21`, the inhibition is 0%.
As for `CCCCCc1c(O)nc(SCC(=O)NCC2CCCO2)[nH]c1=O` (stereo not drawn), the inhibition is 6%.
The value for `O=C(NCc1ccccn1)C(C(=O)c1ccc(F)cc1)n1ccccc1=O` (stereo not drawn) was 5%; that for `COc1ccc(N2CCN(c3ccc(N)cc3C#N)CC2)cc1` was 7%; that for `CCOC(=O)c1ccc(COC(=O)CCc2nc3ccccc3[nH]c2=O)o1` was 0%.
Consider `C[C@H](NC(=O)NCc1cccs1)C(=O)O`, for which the inhibition is 0%.
Regarding `Cc1[nH]c2ccccc2c(=O)c1CN(C)Cc1ccccc1`, the inhibition was 6%.
With `COc1cc(CC(=O)NCc2ccc3c(c2)OCO3)cc(OC)c1OC`, the inhibition was 1%.
The result for `CC(NC(=O)c1ccco1)C(c1cccs1)N1CCN(c2ccc(F)cc2)CC1` (stereo not drawn) reads 0%.

Values taken from PubChem BioAssay.
